Results filed as inconclusive are left out. A call without a number means that no potency is given here. The source made the active and inactive calls. The call rests on the fitted dose curve.
Key:
[1] = Cytotoxicity counterscreen for inhibitors of SARS-CoV-2 cell entry (AID 1645845); details: cell viability (SARS-CoV-2 entry assay cells); series mostly up to 57.1 µM; further: nearly all actives have a fitted effect of over 50% in size
Summary of the method: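 Expi293F/hACE2 cells seeded overnight; cpd pin-transferred in DMSO, 1 h preincubation, + media, 48 h 37 C 5% CO2; ATPLite 1step luminescence; normalized to cells and no cells.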

[2] = Primary qHTS to identify inhibitors of SARS-CoV-2 cell entry (AID 1645846); details: SARS-CoV-2 pseudovirus cell entry assay, luminescence; activity change, negative = inhibition: at 57.1 µM (top of the series) unless noted; series mostly up to 57.1 µM; further: nearly all actives have a fitted effect of over 45% in size
Summary of the method: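 HEK293-ACE2 (Expi293F, stable hACE2), 1500 cells/well, o/n 37C; cpd 23 nL pin, 1 h; MLV-PP w/ SARS-CoV-2-S (Wuhan-Hu-1, Δ19 C-term); 48 h 37C; Bright-Glo luminescence; normalized vs S-PP and bald PP.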

Question: With CC1(C)O[C@@H]2C[C@H]3[C@@H]4CCC5=CC(=O)C=C[C@]5(C)[C@@H]4[C@@H](O)C[C@]3(C)[C@]2(C(=O)CO)O1 as the compound, how does the Potency [1] read?
Answer: inactive

Question: For OC[C@H]1O[C@@H](Oc2ccc(O)cc2)[C@H](O)[C@@H](O)[C@@H]1O, which Potency [1] is on record?
Answer: inactive

Question: With CC(=O)CC/C=C(\C)CC/C=C(\C)CC/C=C(\C)CCC=C(C)C as the compound, how does the Potency [1] read?
Answer: inactive

Question: For CSCC[C@H](NC(=O)[C@H](Cc1ccc(OS(=O)(=O)O)cc1)NC(=O)[C@@H](N)CC(=O)O)C(=O)NCC(=O)N[C@@H](Cc1c[nH]c2ccccc12)C(=O)N[C@@H](CCSC)C(=O)N[C@@H](CC(=O)O)C(=O)N[C@@H](Cc1ccccc1)C(N)=O, which Potency [1] is on record?
Answer: inactive

Question: Which Potency [1] does the source give for CC(C)[C@H]1C(=O)N2CCC[C@H]2[C@]2(O)O[C@](NC(=O)[C@@H]3C[C@@H]4c5cccc6[nH]cc(c56)C[C@H]4N(C)C3)(C(C)C)C(=O)N12 here?
Answer: inactive

Question: With NC(=O)N1c2ccccc2C=Cc2ccccc21 as the compound, how does the Potency [1] read?
Answer: inactive

Question: Which Potency [1] does the source give for NC(=O)c1cccnc1 here?
Answer: inactive

Question: Which Potency [1] does the source give for CCN1CCC[C@H]1CNC(=O)c1cc(S(N)(=O)=O)ccc1OC here?
Answer: inactive

Question: With Cc1ccc(C(=O)C(C)CN2CCCCC2)cc1 (configuration not stated) as the compound, how does the Potency [1] read?
Answer: inactive

Question: For O=C(Cn1ccnc1[N+](=O)[O-])NCc1ccccc1, which Potency [1] is on record?
Answer: inactive

Question: Which Potency [1] does the source give for COC(=O)C1=C(C)NC(C)=C(C(=O)OCCc2ccc(N3CCN(C(c4ccccc4)c4ccccc4)CC3)cc2)C1c1cccc([N+](=O)[O-])c1 (configuration not stated) here?
Answer: inactive

Question: Which Potency [1] does the source give for CC[C@H](C)C(=O)O[C@H]1C[C@H](O)C=C2C=C[C@H](C)[C@H](CC[C@@H](O)C[C@@H](O)CC(=O)O)[C@H]21 here?
Answer: inactive

Question: For NCCCNCCSP(=O)(O)O, which activity change, negative = cytotoxicity [1] is on record?
Answer: -16.9% [at 11.3 µM] (inactive)

Question: Which Potency [1] does the source give for C=CC1=C(C(=O)O)N2C(=O)[C@@H](NC(=O)/C(=N\O)c3csc(N)n3)[C@H]2SC1 (stereo in doubt) here?
Answer: inactive

Question: With c1ccc2sc(SN3CCOCC3)nc2c1 as the compound, how does the Potency [1] read?
Answer: inactive

Question: For CC(N=C(NC#N)Nc1ccncc1)C(C)(C)C (configuration not stated), which Potency [1] is on record?
Answer: inactive

Question: For CC(C)(O/N=C(\C(=O)N[C@@H]1C(=O)N2C(C(=O)[O-])=C(C[n+]3ccccc3)CS[C@H]12)c1csc(N)n1)C(=O)O, which Potency [1] is on record?
Answer: inactive

Question: Which Potency [1] does the source give for C=CCN1C[C@H](C(=O)N(CCCN(C)C)C(=O)NCC)C[C@@H]2c3cccc4[nH]cc(c34)C[C@H]21 here?
Answer: inactive

Question: With C=CC(N)CCC(=O)O (configuration not stated) as the compound, how does the Potency [1] read?
Answer: inactive

Question: Which Potency [1] does the source give for c1ccc2c(c1)CCCC2C1=NCCN1 (configuration not stated) here?
Answer: inactive

Question: Which Potency [1] does the source give for CCCCCN(CCCOC)C(=O)C(CCC(=O)O)NC(=O)c1ccc(Cl)c(Cl)c1 (configuration not stated) here?
Answer: inactive

Question: For CC(=O)CC(c1ccc([N+](=O)[O-])cc1)c1c(O)c2ccccc2oc1=O (configuration not stated), which Potency [1] is on record?
Answer: inactive

Question: For Cn1c(=O)c2[nH]c(Br)nc2n(C)c1=O, which Potency [1] is on record?
Answer: inactive

Question: Which Potency [1] does the source give for O=C(O[C@H]1CN2CCC1CC2)N1CCc2ccccc2[C@@H]1c1ccccc1 here?
Answer: inactive

Question: For CCCN1CCCC[C@H]1C(=O)Nc1c(C)cccc1C, which Potency [1] is on record?
Answer: inactive

Question: With O=C(NCC(O)CO)c1c(I)c(C(=O)NCC(O)CO)c(I)c(N(CCO)C(=O)CO)c1I (configuration not stated) as the compound, how does the Potency [1] read?
Answer: inactive

Question: With CC1(C)S[C@@H]2[C@H](NC(=O)C(c3ccccc3)S(=O)(=O)O)C(=O)N2[C@H]1C(=O)O (some centres not stated) as the compound, how does the Potency [1] read?
Answer: inactive

Question: Which Potency [1] does the source give for N#Cc1ccc2c(c1)N(CCCN1CCC(O)CC1)c1ccccc1S2 here?
Answer: inactive

Question: For CCOC(=O)c1ccccc1O, which Potency [1] is on record?
Answer: inactive

Question: With CO[C@@]1(NC(=O)CSC[C@@H](N)C(=O)O)C(=O)N2C(C(=O)O)=C(CSc3nnnn3C)CS[C@@H]21 as the compound, how does the Potency [1] read?
Answer: inactive

Question: With COc1cc(C(=O)NC2CCCNC2)cc(OC)c1OC (configuration not stated) as the compound, how does the Potency [1] read?
Answer: inactive

Question: Which Potency [1] does the source give for O=C(O)Cc1sc(-c2ccccc2)nc1-c1ccc(Cl)cc1 here?
Answer: inactive

Question: With CC(=O)OCC(=O)[C@H]1CC[C@H]2[C@@H]3CCC4=CC(=O)CC[C@]4(C)[C@H]3CC[C@]12C as the compound, how does the Potency [1] read?
Answer: inactive

Question: For CS(=O)(=O)c1ccc([C@@H](O)[C@@H](CO)NC(=O)C(Cl)Cl)cc1, which Potency [1] is on record?
Answer: inactive

Question: With Cc1cccc(C)c1OCC(=O)N[C@@H](Cc1ccccc1)[C@@H](O)C[C@H](Cc1ccccc1)NC(=O)[C@H](C(C)C)N1CCCNC1=O as the compound, how does the Potency [1] read?
Answer: inactive

Question: Which Potency [1] does the source give for O=C(OCc1ccccc1)c1ccccc1 here?
Answer: inactive

Question: And the Potency [2]?
Answer: inactive

Question: Which Potency [1] does the source give for CCCCCCCCCCCCCCCCO here?
Answer: inactive

Question: And the activity change, negative = inhibition [2]?
Answer: -7.94%

Question: Which results are given for C=CCc1ccc(O)c(OC)c1?
Answer: Potency [1]: inactive; Potency [2]: inactive

Question: For Nc1ccc(S(=O)(=O)Nc2ccc(Cl)nn2)cc1, which Potency [1] is on record?
Answer: inactive

Question: What about the Potency [2] of the same compound?
Answer: inactive

Question: Which results are given for Nc1ccc(S(=O)(=O)Nc2ccnn2-c2ccccc2)cc1?
Answer: Potency [1]: inactive; activity change, negative = inhibition [2]: 4.82% [at 27.1 µM]

Question: With O=c1c(-c2ccc(O)cc2)coc2cc(O)cc(O)c12 as the compound, how does the Potency [1] read?
Answer: inactive

Question: What about the activity change, negative = inhibition [2] of the same compound?
Answer: -23.9% [at 114 µM]
